According to ChEMBL document CHEMBL3988442, “University of Dundee, Small-Polar-MMV Screening Library” (2021):
In all, about 38,000 compounds went through this assay and about 1,200 (3.2%) showed an effect of 50% or more. The median lay at about -58%. The full list was thinned out, with strong results kept by preference.

test system: Plasmodium falciparum; experiment: Calibr Malaria Delayed Death Assay SOP; assay type: functional, organism-based; set-up: scale not given: in the data most compounds retested in dose-response had high values; settings: concentration 4.99e-06 (unit not given; other assays of the set use mol/L)

Question: Which “Percent Effect” value does the source give for `COCC(O)CN1CCC(=O)N(Cc2ccccc2)Cc2ccccc21` (stereo not drawn) here?
Answer: The value was -18.3%.

Question: How did the “Percent Effect” value turn out when `O=C(O)C(F)(F)F.O=C(O)C(F)(F)F.O=S(=O)(C1CC1)N1CCC2(CCCN(Cc3ccccn3)C2)C1` (stereo not drawn) was run?
Answer: The value was 8.867%.

Question: Which “Percent Effect” value does the source give for `CC(C)[C@@H]1CN(CCCOc2ccc(F)cc2)C[C@H]1NS(C)(=O)=O` here?
Answer: Its value is 53.48%.

Question: `COCC1CC2(CCN(C(=O)c3ccccc3C)CC2)CN1C(C)C.O=C(O)C(F)(F)F` (stereo not drawn) was tested. Which “Percent Effect” value did it give?
Answer: Its value is -58.35%.

Question: `O=C(c1occc1CN1C(=O)Cc2ccccc21)N1CC(O)C1` was tested. Which “Percent Effect” value did it give?
Answer: The value was -91.69%.

Question: How did the “Percent Effect” value turn out when `CNC(=O)Cn1c(CO)cnc1SCc1ccccc1Cl` was run?
Answer: The value was -84%.

Question: With `Cc1c(Cl)cccc1S(=O)(=O)NCC(O)c1cccn1C` (stereo not drawn) as the compound, how does the “Percent Effect” value read?
Answer: Its value is -3.502%.

Question: How did the “Percent Effect” value turn out when `Cc1cc(CC(C)Nc2nc(-c3cccnc3)nc3c2CNC3)[nH]n1` (stereo not drawn) was run?
Answer: The value was -0.4892%.

Question: How did the “Percent Effect” value turn out when `Clc1ccccc1C1(c2ccnc(C3CC3)n2)CCNCC1` was run?
Answer: Its value is 72.39%.

Question: How did the “Percent Effect” value turn out when `Cc1cnn(CCNCc2ccc(F)cc2Cl)c1` was run?
Answer: Its value is -82.03%.

Question: Which “Percent Effect” value does the source give for `Cc1c(COC(C)C)cccc1NC(=O)N1CC[C@H](O)C1` here?
Answer: Its value is -81.26%.

Question: For `O=C(c1cnc(C2CC2)nc1O)N1CCN(Cc2ccccc2F)CC1`, which “Percent Effect” value is on record?
Answer: The value was -42.64%.

Question: Which “Percent Effect” value does the source give for `CCN1CCC(CNc2nccc(C)n2)(N(C)C)CC1` here?
Answer: Its value is -52.36%.

Question: How did the “Percent Effect” value turn out when `COCCNC(=O)c1ccc2c(=O)n3c(nc2c1)CCCCCC3` was run?
Answer: The value was -86.41%.

Question: Which “Percent Effect” value does the source give for `COCCN1C[C@H]2[C@@H](C1)N(Cc1cnn(C)c1)CC[C@H]2OC.O=C(O)C(F)(F)F.O=C(O)C(F)(F)F` here?
Answer: Its value is -59.33%.

Question: For `COC(=O)C1CN(Cc2nc(-c3ccccc3)cs2)C[C@@H](C)O1` (stereo partly drawn), which “Percent Effect” value is on record?
Answer: The value was -63.3%.

Question: For `COCCc1noc(CN2CC(Cc3ccccc3)CC2=O)n1` (stereo not drawn), which “Percent Effect” value is on record?
Answer: Its value is -62.6%.

Question: How did the “Percent Effect” value turn out when `COCC1COCCC12CCN(Cc1cccs1)CC2.O=C(O)C(F)(F)F` (stereo not drawn) was run?
Answer: The value was -9.919%.

Question: For `CC(C)CN1C(=O)C2(CCN(Cc3ccsc3)C2)c2ccccc21.O=C(O)C(F)(F)F` (stereo not drawn), which “Percent Effect” value is on record?
Answer: Its value is -33.32%.

Question: Which “Percent Effect” value does the source give for `CC(C)NC(=O)[C@@H]1CC[C@@H]2[C@@H](CCN2Cc2cn(C)c3ccccc23)O1.O=C(O)C(F)(F)F` here?
Answer: Its value is 76.85%.

Question: `Clc1cccc(CNC2CCN(CCc3ccncc3)CC2)c1` was tested. Which “Percent Effect” value did it give?
Answer: The value was 91.89%.

Question: Which “Percent Effect” value does the source give for `CCCOC1CCCN(c2nc(COC)nc3c2cnn3C)C1` (stereo not drawn) here?
Answer: The value was -157.4%.

Question: Which “Percent Effect” value does the source give for `Cc1c(C)n(CC(O)CN2CCCCCC2)c2c(Cl)cccc12` (stereo not drawn) here?
Answer: Its value is 50.38%.

Question: For `CN(C)C1(CNc2ncc(Br)cn2)CCOCC1`, which “Percent Effect” value is on record?
Answer: The value was 27.48%.

Question: `CCOc1ccc(CN(CCC#N)CCN2CCOCC2)cc1OC` was tested. Which “Percent Effect” value did it give?
Answer: The value was -106.9%.

Question: Which “Percent Effect” value does the source give for `Cc1c(C(C)N)cnn1-c1ccccn1` (stereo not drawn) here?
Answer: Its value is -122.1%.

Question: `Fc1ccc(C2(CNCCc3cccs3)CCOC2)cc1` (stereo not drawn) was tested. Which “Percent Effect” value did it give?
Answer: Its value is 43.71%.

Question: How did the “Percent Effect” value turn out when `O=C(NCC(=O)N1CCCCC1)c1sccc1C1CC1` was run?
Answer: Its value is -52.19%.

Question: How did the “Percent Effect” value turn out when `CN(Cc1ccoc1)C(=O)C1(Oc2ccc(Cl)cc2)CCNCC1` was run?
Answer: Its value is 67.21%.

Question: With `Cc1ccccc1SCC(=O)NC1CCC(O)CC1` (stereo not drawn) as the compound, how does the “Percent Effect” value read?
Answer: The value was -39.35%.

Question: With `O=C(O)C(F)(F)F.O=C([C@@H]1CCO[C@@H]2CCN(Cc3cccs3)C[C@H]21)N1CCCCO1` as the compound, how does the “Percent Effect” value read?
Answer: Its value is -36.32%.

Question: For `NCC(CO)Cc1ccc(C(F)(F)F)cc1` (stereo not drawn), which “Percent Effect” value is on record?
Answer: The value was -43.7%.

Question: How did the “Percent Effect” value turn out when `Cc1nc(CN2CCCC(NCc3nc4ccccc4s3)C2)no1` (stereo not drawn) was run?
Answer: Its value is -31.98%.

Question: For `Cc1ccccc1CC(=O)N1C[C@@H]2COC[C@]2(CN(C)C)C1.O=C(O)C(F)(F)F`, which “Percent Effect” value is on record?
Answer: The value was -70.43%.

Question: `Fc1cccnc1N1CCC2(CNCCC2(F)F)C1` (stereo not drawn) was tested. Which “Percent Effect” value did it give?
Answer: The value was 45.04%.

Question: How did the “Percent Effect” value turn out when `COc1ccc(C(=O)CCC(=O)NCc2ncc(C)s2)cc1F` was run?
Answer: The value was -71.69%.

Question: Which “Percent Effect” value does the source give for `CCN(CC)CC1CN(Cc2ccc(C)s2)Cc2nccn2C1.O=C(O)C(F)(F)F.O=C(O)C(F)(F)F` (stereo not drawn) here?
Answer: Its value is 66.72%.

Question: For `Cl.Cl.O=C([C@H]1CCCN1)N1CC2(CCNCC2)c2cc(Cl)ccc21`, which “Percent Effect” value is on record?
Answer: Its value is 58.74%.

Question: For `O=C(O)C(F)(F)F.O=C(c1ccccn1)N1CCC2(CC1)COC(COCC1CCCC1)C2` (stereo not drawn), which “Percent Effect” value is on record?
Answer: The value was -17.9%.

Question: How did the “Percent Effect” value turn out when `CC(Oc1ccc2c(c1)OCO2)C(=O)Nc1ccon1` (stereo not drawn) was run?
Answer: Its value is -56.4%.

Question: Which “Percent Effect” value does the source give for `Cc1cnc(C(=O)N2CC[C@@H]3CN(c4ncccn4)CCO[C@@H]3C2)cn1` here?
Answer: Its value is -80.08%.

Question: Which “Percent Effect” value does the source give for `O=C(c1cc(Cl)ccc1OC1CCN(C2CCCC2)CC1)N1CCCO1` here?
Answer: The value was 51.12%.

Question: For `COC(=O)c1ccc(N2CCN(CC(=O)NC(N)=O)C(C)C2)cc1` (stereo not drawn), which “Percent Effect” value is on record?
Answer: The value was -25.15%.

Question: Which “Percent Effect” value does the source give for `Cc1nc(O)cc(C2CCCN(Cc3c(Cl)cncc3Cl)C2)n1` (stereo not drawn) here?
Answer: The value was -29.03%.

Question: For `CSCCC(=O)N1CCCC1c1nnc2n1CCCCC2` (stereo not drawn), which “Percent Effect” value is on record?
Answer: Its value is -119.3%.

Question: For `CCCc1nc2c(c(C)c(C)n2CCN(C)C)c(N)c1CC`, which “Percent Effect” value is on record?
Answer: Its value is 89.53%.

Question: Which “Percent Effect” value does the source give for `CSC(C)(C)CNC(=O)NC1CCN(CC2CC2)C1` (stereo not drawn) here?
Answer: Its value is -39.54%.

Question: `Cc1ccc(CN(CCN(C)C)Cc2nc3ccccc3[nH]2)s1` was tested. Which “Percent Effect” value did it give?
Answer: Its value is 60.93%.

Question: `CC1CCCN(C(=O)Nc2ccc(F)c(C(N)=O)c2)C1` (stereo not drawn) was tested. Which “Percent Effect” value did it give?
Answer: Its value is -56.74%.

Question: With `Cc1cc(NC(=O)N2CCCC2C(C)(C)O)c2ncccc2c1` (stereo not drawn) as the compound, how does the “Percent Effect” value read?
Answer: Its value is -22.81%.

Question: Which “Percent Effect” value does the source give for `O=C(NC[C@H]1OC[C@@H](NC2CCC2)[C@@H]1O)Nc1ccccc1` here?
Answer: Its value is -143.1%.

Question: How did the “Percent Effect” value turn out when `CCn1cc(CN2CCN(C(=O)c3cc(C)c(C)s3)CC2)c(C)n1` was run?
Answer: The value was -80.19%.

Question: For `Cn1ccnc1CN1CCc2ncnc(N3CCCC(C#N)C3)c2CC1` (stereo not drawn), which “Percent Effect” value is on record?
Answer: Its value is -81.1%.
